Assay outcomes from PubChem BioAssay.
Hits are enriched below; roughly 2.6% of the tested compounds scored in any of these assays.
Granule exo inh: blocks lytic granule exocytosis; TALL-104 LAMP-1 surface exposure, flow cytometry; cells stimulated with thapsigargin and PMA; inhibition, % at 10 µM; 0.66% of 360,000 active; AID 651702;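 active = inhibition above about 55%, limit read from the data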
NOD2-RIPK2 inh: inhibitors of human NOD2-RIPK2 interaction; O43353; CHO BLA complementation NOD2-RIPK2, CCF4 ratio; inhibition, % at 4.98 µM; 0.38% of 360,000 active; AID 624267; in the data active = inhibition above about 21%
Target sequence (O43353 whole entry, looked up): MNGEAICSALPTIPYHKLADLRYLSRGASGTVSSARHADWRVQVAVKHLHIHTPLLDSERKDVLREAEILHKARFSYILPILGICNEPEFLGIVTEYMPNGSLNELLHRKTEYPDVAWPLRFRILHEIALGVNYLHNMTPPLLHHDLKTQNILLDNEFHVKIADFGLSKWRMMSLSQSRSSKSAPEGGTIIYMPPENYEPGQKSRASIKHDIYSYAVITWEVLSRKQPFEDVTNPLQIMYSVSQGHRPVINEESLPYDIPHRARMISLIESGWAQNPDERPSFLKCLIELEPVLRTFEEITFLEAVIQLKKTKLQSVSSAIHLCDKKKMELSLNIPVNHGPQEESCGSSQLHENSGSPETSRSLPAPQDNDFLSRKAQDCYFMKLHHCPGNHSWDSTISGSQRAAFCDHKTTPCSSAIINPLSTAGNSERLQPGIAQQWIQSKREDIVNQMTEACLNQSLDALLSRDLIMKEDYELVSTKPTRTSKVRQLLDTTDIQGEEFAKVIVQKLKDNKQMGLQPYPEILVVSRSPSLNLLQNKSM
TLR9-MyD88 block: TLR9-MyD88 interaction inhibition; CHO BLA complementation TLR9-MyD88, CCF4 FRET ratio; inhibition, % at 4.98 µM; 0.21% of 340,000 active; AID 504734;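 active = inhibition above the mean over all tested compounds plus 3 SD, cut at about 21% in these data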
TLR4 MyD88 comp: inhibitors of human TLR4-MyD88 binding. inhibition, % at 8.4 µM. 0.18% of 200,000 active. HeLa CL3-4 TLR4/MyD88 BLA complementation, FRET ratio. AID 861; in the data active = inhibition above about 25%
ABHD5 PLIN5 PPI: blocks binding of human ABHD5 to perilipin-5 | Q00G26+Q8WTS1 | Split G. princeps luciferase complementation, luminescence, 4 h | inhibition, % at 4 µM | 0.78% of 360,000 active | AID 602281;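 active = inhibition above the mean inhibition across every tested compound plus 3 SD, cut at about 22% in these data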
PRMT1 FP inh: inhibitors of human PRMT1; recombinant PRMT1, activity-based probe fluorescence polarization; inhibition, % at 2.79 µM; Q99873; 1.3% of 370,000 active; AID 652257;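 active = inhibition above about 21% made by adding two undisclosed values, limit read from the data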
PRMT1 confirm: confirmation of human PRMT1 inhibitors; shares compounds with PRMT1 FP inh; recombinant His-PRMT1, activity-based probe fluorescence polarization; inhibition, % at 2.79 µM; 42% of 3,300 active; AID 687036;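 active = mean inhibition across replicates above the hit cutoff derived for the earlier primary screen, cut at about 22% in these data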
Large screens that a line does not name were inactive (follow-up assays come after a bar, where shown).

Cc1cc(Cl)ccc1NNC(=O)CCc1ccccc1	none (no result: TLR4 MyD88 comp)
Oc1ccc(/C=N/n2cc(-c3ccccc3)[nH]c2=S)cc1	PRMT1 FP inh 44 | PRMT1 confirm 24
O=C(CC1SC(=O)N(c2ccccc2)C1=O)Nc1ccccc1 (stereo not given)	PRMT1 FP inh 81 | PRMT1 confirm 93
COc1ccc(C2CC(=O)C(c3ccc([N+](=O)[O-])cc3)=CN2Cc2ccccc2)cc1 (stereo not given)	none (no result: Granule exo inh, NOD2-RIPK2 inh, TLR9-MyD88 block, TLR4 MyD88 comp, ABHD5 PLIN5 PPI)
NC(=O)c1c(NC(=O)C2CCCO2)sc2c1CCCCC2 (stereo not given)	PRMT1 FP inh 28 | PRMT1 confirm inactive
Cc1cccc(NC(=O)C2C3C=CC(O3)C2C(=O)O)c1C (stereo not given)	PRMT1 FP inh 33 (no result: TLR4 MyD88 comp) | PRMT1 confirm inactive
COc1ccc(Cl)cc1C(=O)Nc1ccccc1N1CCN(C)CC1	none
Cc1cccc2sc(NNC(=O)c3ccc4c(c3)OCCO4)nc12	PRMT1 FP inh 28 | PRMT1 confirm inactive
COc1ccccc1-c1cccc2[nH]c3c(c12)CCN1C(=O)[C@H]2[C@H](C)ON(C)[C@H]2C[C@@H]31	none (no result: Granule exo inh, NOD2-RIPK2 inh, TLR9-MyD88 block, TLR4 MyD88 comp, ABHD5 PLIN5 PPI)
O=C(NCC1CCN(C(=O)C(=O)c2cc3ccccc3o2)CC1)c1cccnc1	none (no result: Granule exo inh, NOD2-RIPK2 inh, TLR9-MyD88 block, TLR4 MyD88 comp, ABHD5 PLIN5 PPI)
CC(=O)c1cccc(NC(=O)/C(=C/c2ccco2)NC(=O)c2ccco2)c1	PRMT1 FP inh 46 (no result: TLR4 MyD88 comp) | PRMT1 confirm 27
CCc1ccccc1CC1CN(Cc2ccccc2)Cc2ccccc2N1c1ccc(OC)cc1 (stereo not given)	none (no result: TLR9-MyD88 block, TLR4 MyD88 comp)
COc1ccc(C(=S)N2CCN(C)CC2)cc1	PRMT1 FP inh 30 | PRMT1 confirm inactive
CCOc1cc(C2C(C#N)=C(N)OC(C)=C2C(C)=O)cc(Br)c1O (stereo not given)	PRMT1 FP inh 26 | PRMT1 confirm 28
Nc1c(C(=O)Nc2ccc(Cl)c(Cl)c2)sc2nc(-c3cccnc3)ccc12	PRMT1 FP inh 26 (no result: Granule exo inh, NOD2-RIPK2 inh, TLR9-MyD88 block, ABHD5 PLIN5 PPI) | PRMT1 confirm inactive
Cc1cccc(Cn2c(C(=O)OC(C)C)cc3c2ccn3C)c1	PRMT1 FP inh 36.0 | PRMT1 confirm inactive
COc1cc(OC)c(C2CC(=O)N3CN(c4ccc(C)cc4)CSC3=C2C#N)cc1OC (stereo not given)	PRMT1 FP inh 62 | PRMT1 confirm 93
Cc1nc2c(cc1N)nc(C)n2Cc1ccccc1	none (no result: TLR4 MyD88 comp)
O=C(O)c1ccc(-n2c(-c3cc(-c4ccco4)[nH]n3)n[nH]c2=S)cc1	PRMT1 FP inh 49 | PRMT1 confirm inactive
COC(=O)[C@]12C[C@H](CC(=O)NCc3cccs3)C(=O)N(Cc3ccccc3)C1=C[C@H](COCc1ccccc1)O[C@@H]2C	none (no result: Granule exo inh, NOD2-RIPK2 inh, TLR9-MyD88 block, TLR4 MyD88 comp, ABHD5 PLIN5 PPI)
CCCN(C(=O)C1CCCN(c2ncnc3c2nc2n3CCCCC2)C1)c1ccccc1C (stereo not given)	none (no result: Granule exo inh, NOD2-RIPK2 inh, TLR9-MyD88 block, TLR4 MyD88 comp, ABHD5 PLIN5 PPI)
CC(=O)OCC1=C(C(=O)O)N2C(=O)[C@@H](NC(=O)Cc3cccs3)[C@H]2SC1	none
CC(C)Oc1cccc(-c2n[nH]c(=S)n2N=Cc2ccc(O)cc2O)c1	PRMT1 FP inh 37 (no result: Granule exo inh, NOD2-RIPK2 inh, TLR9-MyD88 block, TLR4 MyD88 comp, ABHD5 PLIN5 PPI) | PRMT1 confirm inactive
Cc1cccc2sc(NNC(=O)c3ccc(S(=O)(=O)N4CCCC(C)C4)cc3)nc12 (stereo not given)	none
COC(=O)C1CCCN(C(=O)C2CCN(S(=O)(=O)c3cccc4cccnc34)CC2)C1 (stereo not given)	none (no result: Granule exo inh, NOD2-RIPK2 inh, TLR9-MyD88 block, TLR4 MyD88 comp, ABHD5 PLIN5 PPI)
Cc1ccc(C)c(NC(=O)C2C3C=CC(O3)C2C(=O)O)c1 (stereo not given)	PRMT1 FP inh 79 (no result: TLR4 MyD88 comp) | PRMT1 confirm 38
CCCCCn1c(=O)c(C(=O)c2ccccc2)nc2ccccc21	none
COc1ccccc1NC(=O)C1C2C=CC(O2)C1C(=O)O (stereo not given)	none (no result: Granule exo inh, NOD2-RIPK2 inh, TLR9-MyD88 block, ABHD5 PLIN5 PPI, PRMT1 FP inh)
O=C1C(=C2CCCCC2)SC(=S)N1Cc1ccco1	PRMT1 FP inh 44 | PRMT1 confirm 39
Cc1ccc(CONC(=O)c2cccc([N+](=O)[O-])c2)cc1	none (no result: TLR4 MyD88 comp)
Cc1[nH]nc2c1C(c1ccc(O)cc1)C1=C(CC(C)(C)CC1=O)N2 (stereo not given)	none
CCOc1ccc(N=Nc2ccc(O)c3ncccc23)cc1	none (no result: TLR4 MyD88 comp)
CC(C)NC(=O)c1sc2nc3c(c(-c4cccs4)c2c1N)CN(C)CC3	PRMT1 FP inh 39 | PRMT1 confirm inactive
COC(=O)CCC(=O)N(C)CC1CCCN(CCc2cccc(C(F)(F)F)c2)C1 (stereo not given)	none (no result: TLR4 MyD88 comp)
CCOC(=O)C1=C(C)N=c2sc(=Cc3ccc(OCC(=O)O)cc3)c(=O)n2C1c1ccc(SC)cc1 (stereo not given)	PRMT1 FP inh 30 (no result: TLR9-MyD88 block, TLR4 MyD88 comp) | PRMT1 confirm inactive
CON(C)C(=O)C(C)(C)CC#CCN(CC#Cc1ccccc1)S(=O)(=O)c1ccc(C)cc1	none (no result: Granule exo inh, NOD2-RIPK2 inh, TLR9-MyD88 block, TLR4 MyD88 comp, ABHD5 PLIN5 PPI)
CCOc1ccc(N2C(=O)CC(NCCc3ccc(S(N)(=O)=O)cc3)C2=O)cc1 (stereo not given)	PRMT1 FP inh 53 | PRMT1 confirm inactive
CCOC(=O)CC(=O)CSc1nc(-c2cccnc2)ccc1C#N	PRMT1 FP inh 56 | PRMT1 confirm inactive
COCCn1c(SCC(=O)Nc2ccc(F)cc2)nc2c(c1=O)SCC2	none (no result: TLR4 MyD88 comp)
Cc1ccc(NCCC(=O)c2cccc([N+](=O)[O-])c2)cc1	PRMT1 FP inh 33.2 | PRMT1 confirm 53.9
Cc1nc(SCC(=O)c2cccc([N+](=O)[O-])c2)n[nH]1	PRMT1 FP inh 30.1 | PRMT1 confirm inactive
CCOc1ccc(N2C(=O)CC(NCCc3ccncc3)C2=O)cc1 (stereo not given)	PRMT1 FP inh 58 | PRMT1 confirm inactive
Cc1ccc(C)c(NC(=O)CN(C)C(=O)c2ccc(COc3ccccc3)cc2)c1	none (no result: TLR4 MyD88 comp)
Cc1cccc(NC(=O)COC(=O)CCc2c[nH]c3ccccc23)c1C	none (no result: TLR4 MyD88 comp)
CC(C)Oc1cccc(-c2n[nH]c(=S)n2N=Cc2cccc([N+](=O)[O-])c2)c1	PRMT1 FP inh 34 (no result: Granule exo inh, NOD2-RIPK2 inh, TLR9-MyD88 block, TLR4 MyD88 comp, ABHD5 PLIN5 PPI) | PRMT1 confirm 25
O=C(OCC(=O)N1CCCC1=O)C1CCN(S(=O)(=O)c2ccc(Cl)c(C(F)(F)F)c2)CC1	none (no result: TLR4 MyD88 comp)
CSC1=Nc2ccccc2N=C(N2CCCC2)C1	none (no result: Granule exo inh, NOD2-RIPK2 inh, TLR9-MyD88 block, TLR4 MyD88 comp, ABHD5 PLIN5 PPI)
N#CC1=C2SCN(c3ccc(F)cc3)CN2C(=O)CC1c1cccc(F)c1 (stereo not given)	PRMT1 FP inh 27 | PRMT1 confirm 61
CCOc1ccc(N2C(=O)CC(NCCc3c[nH]c4ccccc34)C2=O)cc1 (stereo not given)	PRMT1 FP inh 31 | PRMT1 confirm inactive
CCOC(=O)c1c(NC(=O)c2ccccc2N(C)S(=O)(=O)c2ccccc2)sc2c1CCCC2	none
CN1C[C@@H]2C[C@@H](C3=Cc4cc(Cl)ccc4OC3)N3CCC[C@@]23C1=O	none
CCCC1CCC2(CCCN2CCOC(=S)Nc2cccc(Cl)c2)CC1 (stereo not given)	PRMT1 FP inh 32 (no result: Granule exo inh, NOD2-RIPK2 inh, TLR9-MyD88 block, TLR4 MyD88 comp, ABHD5 PLIN5 PPI) | PRMT1 confirm 30
COc1ccc(N2CSC3=C(C#N)C(c4cc(OC)c(OC)cc4OC)CC(=O)N3C2)c(OC)c1 (stereo not given)	PRMT1 FP inh 39 | PRMT1 confirm 63
